Source: PubChem BioAssay AID1159580 (chemical genetic matrix, 2015)
The whole screen tested about 5,500 compounds, of which about 2,000 (36%) were called active. Inconclusive results (about 18%) are left out. No stated cut-off is given here; in the data, active means normalized growth mostly below about 0.91 (no sharp cut-off); inconclusive means no clear call, values can overlap the other calls; inactive means mostly above about 0.92. The list shows a part of the results.

Assay: chemical genetic growth profiling, strain panel (AID 1159580);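 further: tested at 20 µM; growth read once vehicle control cultures reached saturation at 30 °C; 1 = growth at the plate median or of vehicle wells; lower values mean less growth of the strain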
Conditions: S. cerevisiae deletion strains, growth OD

Measured: normalized growth

CCOc1ccc2c(c1)C(C)=CC(C)(C)N2
inactive: locus YAL013W, strain DEP1, hits give low values 0.99 | locus YAL021C, strain ccr4, hits give low values 0.99 | locus YAL026C, strain drs2, hits give low values 0.983 | locus YAL030W, strain snc1, hits give low values 0.996 | locus YBL061C, strain skt5, hits give low values 0.988 | locus YBR009C, strain hhf1, hits give low values 0.996 | locus YBR021W, strain FUR4, hits give low values 0.983 | locus YBR023C, strain chs3, hits give low values 0.994 | locus YBR171W, strain sec66, hits give low values 0.982 | locus YBR229C, strain ROT2, hits give low values 0.986 | locus YBR231C, strain swc5, hits give low values 0.991 | locus YBR279W, strain paf1, hits give low values 0.99 | locus YCL011C, strain gbp2, hits give low values 0.989 | locus YCL016C, strain dcc1, hits give low values 0.995 | locus YCL029C, strain bik1, hits give low values 0.959 | locus YCL061C, strain MRC1, hits give low values 0.994 | locus YCL069W, strain vba3, hits give low values 0.987 | locus YCR088W, strain abp1, hits give low values 0.983 | locus YDL005C, strain med2, hits give low values 0.974 | locus YDL035C, strain GPR1, hits give low values 1.01 | locus YDL040C, strain nat1, hits give low values 0.987 | locus YDL074C, strain BRE1, hits give low values 0.973 | locus YDL101C, strain DUN1, hits give low values 0.976 | locus YDL134C, strain PPH21, hits give low values 0.983 | locus YDL185W, strain tfp1, hits give low values 0.977 | locus YDL192W, strain arf1, hits give low values 0.984 | locus YDR001C, strain nth1, hits give low values 0.986 | locus YDR069C, strain doa4, hits give low values 0.995 | locus YDR101C, strain arx1, hits give low values 0.984 | locus YDR137W, strain rgp1, hits give low values 1.01 | locus YDR150W, strain NUM1, hits give low values 0.993 | locus YDR159W, strain sac3, hits give low values 0.989 | locus YDR162C, strain NBP2, hits give low values 0.99 | locus YDR195W, strain ref2 0.98 | locus YDR297W, strain sur2, hits give low values 0.989 | locus YDR318W, strain mcm21, hits give low values 0.987 | locus YDR334W, strain swr1, hits give low values 0.975 | locus YDR335W, strain msn5, hits give low values 0.995 | locus YDR388W, hits give low values 0.984 | locus YDR392W, strain spt3, hits give low values 0.95 | locus YDR502C, strain sam2, hits give low values 0.993 | locus YEL003W, strain gim4, hits give low values 0.992 | locus YEL037C, strain rad23, hits give low values 0.984 | locus YEL061C, strain CIN8 (second series), hits give low values 0.99 | locus YEL061C, strain CIN8, hits give low values 0.997 | locus YER015W, strain faa2, hits give low values 0.99 | locus YER016W, strain bim1, hits give low values 0.999 | locus YER110C, hits give low values 0.979 | locus YER111C, strain swi4, hits give low values 0.982 | locus YER155C, strain BEM2 (second series), hits give low values 0.98 | locus YER155C, strain BEM2, hits give low values 0.989 | locus YER167W, strain BCK2, hits give low values 1 | locus YFR010W, strain ubp6, hits give low values 0.977 | locus YGL078C, strain dbp3, hits give low values 0.991 | locus YGL086W, strain mad1, hits give low values 1 | locus YGL167C, strain pmr1, hits give low values 0.978 | locus YGL173C, strain kem1, hits give low values 0.98 | locus YGL227W, strain vid30, hits give low values 0.98 | locus YGL240W, strain doc1, hits give low values 0.985 | locus YGL248W, strain PDE1, hits give low values 0.985 | locus YGL253W, strain hxk2, hits give low values 0.984 | locus YGR078C, strain PAC10, hits give low values 0.981 | locus YGR135W, strain pre9, hits give low values 0.974 | locus YGR229C, strain SMI1, hits give low values 1.01 | locus YGR252W, strain gcn5, hits give low values 1.07 | locus YHR013C, strain ard1, hits give low values 0.977 | locus YHR027C, strain rpn1, hits give low values 0.979 | locus YHR030C, strain SLT2, hits give low values 0.994 | locus YHR079C, strain IRE1 (second series), hits give low values 0.975 | locus YHR094C, strain hxt1, hits give low values 0.988 | locus YHR129C, strain ARP1, hits give low values 0.987 | locus YHR142W, strain chs7, hits give low values 0.98 | locus YHR200W, strain rpn10, hits give low values 0.978 | locus YIL066C, strain RNR3, hits give low values 0.974 | locus YIL073C, strain SPO22, hits give low values 0.981 | locus YIL125W, strain kgd1, hits give low values 0.998 | locus YIR030C, strain dcg1, hits give low values 0.981 | locus YJL092W, strain hpr5, hits give low values 0.986 | locus YJL095W, strain BCK1 (second series), hits give low values 0.99 | locus YJL095W, strain BCK1, hits give low values 0.971 | locus YJL115W, strain asf1, hits give low values 0.984 | locus YJL129C, strain trk1, hits give low values 0.996 | locus YJL134W, strain LCB3, hits give low values 0.994 | locus YJL154C, strain vps35, hits give low values 0.98 | locus YJL164C, strain tpk1, hits give low values 0.993 | locus YJL166W, strain qcr8, hits give low values 1 | locus YJL168C, strain set2, hits give low values 0.984 | locus YJL187C, strain SWE1 (second series), hits give low values 0.964 | locus YJL187C, strain SWE1, hits give low values 0.988
